# From PubChem
# Hits are enriched below; roughly 2.8% of the tested compounds scored in any of these assays.
# Pol iota inh: blocks human DNA polymerase iota activity | 390,000 compounds, 1% hits | Q9UNA4 | Pol iota fluorescent replication assay, 10 min | Potency, µM (top dose mostly 115 µM), for inactives: at the highest dose activity, negative = inhibition, actives largely listed as inhibitors; also: potency is read from the fitted curve at half-maximal effect
#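 Fluorescent replication assay read twice, at 0 min and 10 min after adding 50 nM (final) substrate. Enzyme (10 nM) and compounds were first incubated 15 min at room temperature; enzyme-free buffer wells were negative controls.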
# PI5P4K alpha inh: PI5P4K alpha (human) kinase inhibition. max response, %. PI5P4Kalpha enzyme, ADP-Glo luminescence, 60 min; stronger effect = lower value. P48426. AID 652105. 330,000 compounds, 1.2% hits; active = max response of -50% or lower; inconclusive = between -30% and -50%; inactive = -30% or higher; also: value at the top dose of about 77 µM; % is scaled to controls: 0 for no effect and ±100 for the full control effect
#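 Compounds were pin-transferred onto PI5P4Kalpha and substrate in HEPES pH 7.4 buffer with EGTA, CHAPS and 5% DMSO. ATP (5 microM final) started the reaction, which ran 60 minutes at room temperature before ADP-Glo detection.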
# POLK inh: DNA polymerase kappa (human) inhibition | Q9UBT6 | purified Pol kappa, fluorescent DNA synthesis assay, 10 min | Potency, µM (series often up to 107 µM), for inactives: top-dose activity, negative = inhibition, hits mostly inhibitors | 400,000 compounds, 0.53% hits | AID 588579; also: potency is read from the fitted curve at half-maximal effect; % is scaled to controls: 0 for no effect and ±100 for the full control effect
#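 Inhibition of 10 nM Pol kappa is measured by a fluorescent read-out at 0 and 10 min following addition of 50 nM substrate (final), with a 15-min room-temperature compound preincubation.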
# Pol eta inh: blocks human DNA polymerase eta activity | recombinant Pol eta, fluorescent DNA replication assay | Potency, µM (series often up to 114 µM), for inactives: at the top dose activity change, negative = inhibition, most hits filed as inhibitors | 390,000 compounds, 1.2% hits | AID 588591; also: potency is read from the fitted curve at half-maximal effect; % is scaled to controls: 0 for no effect and ±100 for the full control effect
#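 Fluorescent replication assay: 50 nM final substrate added after a 15 min room-temperature compound preincubation with 10 nM enzyme. Signal taken at 0 min and again at 10 min.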
# POLB inh: blocks human DNA polymerase beta activity; Pol beta primer extension/strand displacement, fluorescence kinetic; Potency, µM (series often up to 114 µM), for inactives: at the highest dose activity change, negative = inhibition, usual class: inhibitors; AID 485314; 340,000 compounds, 1.3% hits; P06746; also: potency is read from the fitted curve at half-maximal effect; % is scaled to controls: 0 for no effect and ±100 for the full control effect
#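 Curves were derived by four-parameter Hill fits of normalized qHTS data. The kinetic fluorescent primer-extension read was taken at 0 and 10 min after 50 nM substrate, following a 15 min room-temperature preincubation of 10 nM enzyme with compounds.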
# WRN inhibitor: WRN helicase (human) inhibition. WRN helicase unwinding, fluorescent forked duplex, kinetic. Potency, µM (series often up to 114 µM), for inactives: top-dose activity change, negative = inhibition, actives largely listed as inhibitors. Q14191. 360,000 compounds, 0.46% hits; also: potency is read from the fitted curve at half-maximal effect; % is scaled to controls: 0 for no effect and ±100 for the full control effect; nearly all actives have a fitted effect of over 55% in size
#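 Kinetic fluorescence helicase assay: unwinding of a quenched forked DNA duplex (100 nM final) with 2 mM ATP final raises red fluorescence (525/598 nm). Compounds sat 15 min at room temperature with 20 nM WRN beforehand.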
# Active calls of the source: *; ? = inconclusive; · = no result given; ! = a repeat was not active; [ ] = another dose, or the depositor's remark. Unless noted, calls follow the shape of the dose curve; as a rule, active = well fitted curve in the direction sought with a large enough effect; inconclusive = small, poorly fitted or top-dose-only effect, or another doubt; inactive = no such curve, though single readings can be large; an effect the other way counts as inactive or inconclusive.
SMILES,Pol iota inh,PI5P4K alpha inh,POLK inh,Pol eta inh,POLB inh,WRN inhibitor
Cc1cc(C)c([N+](=O)[O-])cc1-c1ccc(/C=N/c2c(-c3ccco3)nc3ccccn23)o1,?,?,?,-4.6%,50.1µM*,?
CCOc1ccc(C(=O)c2ccc(OC)c(O)c2O)cc1,·,·,12.6µM*,·,·,·
Cc1cc(/C=C(\C#N)C(=O)Nc2ccccc2)c(C)n1-c1cccnc1,64.5%,-3.8,-7.6%,-5.4%,-25.8%,-10.3%[57.1 µM]
COc1cccc(-c2cc(NC=O)c3ncc(-c4ccc(C(C)=O)cc4)n3c2)c1,·,-67.6*,·,·,·,5.8%[57.1 µM]
Cc1cccc(NC(=O)CSc2nnc(-c3ccco3)c(-c3ccco3)n2)c1,?,-61.3*,79.4µM*,39.8µM*,25.1µM*,31.6µM*
COc1cc(Br)cc(/C=N/NC(=O)Cc2ccccc2)c1O,92.1%,-3.7,-2.0%,-6.0%,·,-26.9%
Cc1noc(C)c1C(=O)N1CCC2(CC1)Oc1ccc(F)cc1C(=O)C21CC(c2ccc(Cl)cc2)=NO1 (stereo unspecified),-13.3%,-2.2,10.4%,-10.4%,1.2%,-4.6%
Cc1ccc(C)c(Cn2c(SCC(=O)NCc3ccccc3)nc3ccccc32)c1,?,·,-5.8%[60.1 µM],-10.9%,?,·
O=C(N/N=C/c1ccc(O)cc1O)C1CC1,-1.5%,-13.3,0.0%,-17.4%,·,-3.7%
C=CCN1C(=O)/C(=C/c2ccc(-c3ccc(F)cc3)o2)SC1=S,12.6%,-23.1,-0.1%,-11.3%,10µM*,-2.7%
Cc1nc2ccc(NC(=O)C3(C)CCCN(C(C)C)C3)cc2o1 (stereo unspecified),·,-1.4,·,·,·,-1.6%
S=C(NCc1ccco1)Nc1cc(-c2ccccc2)[nH]n1,15.9%,-14.9,-4.6%,-0.1%,-0.7%,-23.1%
O=C1Cc2cccc(=O)c(O)c2C(=O)O1,·,-25.9,·,8.91µM*,·,-20.1%
COc1cc(/C=C/c2[nH]c(=O)[nH]c(=O)c2[N+](=O)[O-])cc(OC)c1O,-10.1%,-88.0*,-5.4%,-19.9%,19.3%,-7.4%
FC(F)(F)c1cc(Cc2nc3ccccc3n2C(CCc2ccccc2)c2nc3ccccc3[nH]2)cc(C(F)(F)F)c1 (stereo unspecified),·,?,·,·,·,-4.7%
CC(C)[C@H](NC(=O)OCc1ccccc1)C(=O)OCC(=O)NCc1ccco1,15.8µM*,?,-24.8%,50.1µM*,·,-28.2%
CC(C)C[C@H](NC(=O)C1CC(=O)N(c2ccc3c(c2)OCO3)C1)C(=O)NC1CCCC1 (stereo partly specified),16.2%,4.8,11.3%,89.1µM*,14.4%,-9.4%[11.6 µM]
Cc1cc(C)c2oc(-c3ccc(C)c(NC(=S)NC(=O)/C=C/c4ccco4)c3)nc2c1,-2.0%,-15.8,-5.1%,?,20µM*,-15.1%
O=[N+]([O-])c1ccc(CSCc2ccc([N+](=O)[O-])cc2)cc1,9.6%,23.3,-15.8%,-12.4%,·,4.1%
CCc1ccc(NC2=CC(=O)C(=O)c3ccccc32)cc1,?,-9.8,-15.7%,50.1µM*,·,-31.1%
Cc1cccc(Oc2cc([N+](=O)[O-])cc3c2C(=O)Nc2ccccc2O3)c1,79.4µM*,?,-17.5%,?,?,15.9%
Cc1c(/C=C2\SC(=Nc3cccc(C(=O)O)c3)NC2=O)c2ccccc2n1C,?,-78.8*,-37.2%,79.4µM*,?,-18.4%[11.6 µM]
Cc1cc2oc(C(=O)Nc3c(C(=O)Nc4ccccc4)oc4ccccc34)cc(=O)c2cc1C,3.1%,·,10.3%,-9.9%,12.1%,·
Cc1cccc(NC(=O)CN(CC2CCCO2)C(=O)c2cc(S(=O)(=O)N(C)C)ccc2F)c1C (stereo unspecified),40.1%,-6.4,6.4%,-22.4%,·,1.5%
COc1ccccc1N1CCN(C(=O)C2CCC(CNS(=O)(=O)c3ccc(NC(C)=O)cc3)CC2)CC1 (stereo unspecified),18.9%,10.2,-4.4%,-4.8%,29.0%,-6.1%[57.1 µM]
Cc1ccccc1C(=O)Nc1cccc(NC(=O)c2ccc(C(C)(C)C)cc2)c1,?,·,?,-8.5%,9.0%,·
